From ChEMBL document CHEMBL3988442, “University of Dundee, Small-Polar-MMV Screening Library” (2021)

How the values were obtained:
[1] = target: T1, Aspartate--tRNA(Asp/Asn) ligase (Mycobacterium tuberculosis (strain ATCC 25618 / H37Rv)) (UniProt P9WFW3); test: Assay for Asp RNA synthetase-1 from Mycobacterium tuberculosis; assay type: functional; set-up: scale not given: direction of the effect not stated beside the values; details: 30 µM; further: in the data most compounds retested in dose-response had high values
T1 sequence (whole entry): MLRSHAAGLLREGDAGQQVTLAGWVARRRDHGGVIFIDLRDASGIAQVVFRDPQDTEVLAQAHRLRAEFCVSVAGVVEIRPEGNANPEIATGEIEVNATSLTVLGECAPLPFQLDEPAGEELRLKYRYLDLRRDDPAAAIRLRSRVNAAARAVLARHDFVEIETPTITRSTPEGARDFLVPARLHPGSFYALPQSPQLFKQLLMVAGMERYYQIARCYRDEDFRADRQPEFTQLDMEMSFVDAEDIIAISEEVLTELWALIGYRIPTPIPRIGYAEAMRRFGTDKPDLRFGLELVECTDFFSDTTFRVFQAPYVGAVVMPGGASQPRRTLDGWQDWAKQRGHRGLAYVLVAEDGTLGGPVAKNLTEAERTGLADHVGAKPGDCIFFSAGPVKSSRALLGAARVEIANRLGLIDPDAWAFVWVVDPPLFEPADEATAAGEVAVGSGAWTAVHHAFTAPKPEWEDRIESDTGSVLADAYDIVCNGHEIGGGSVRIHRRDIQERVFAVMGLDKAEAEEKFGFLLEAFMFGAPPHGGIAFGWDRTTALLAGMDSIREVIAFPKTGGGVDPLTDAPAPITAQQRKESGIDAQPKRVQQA

[2] = target: Shiga toxin 2 (Escherichia coli O157:H7) (UniProt P09385+P09386); test: E. coli 0.157:H7 Shiga Toxin SOP - stx2 screening assay; assay type: functional; set-up: scale not given: direction of the effect not stated beside the values; details: 30 µM

SMILES	Percent Effect [1]	Percent Effect [2]
CN(Cc1ncc(-c2ccccc2)o1)CC1CCCN1c1cccnn1 (stereo unspecified)	0.259%	5.15%
CCN1CC(C(=O)NCc2ccnc(-n3ccnc3C)c2)CC1=O (stereo unspecified)	-3.16%	-11.9%
CC(C)Cc1noc(CN2CCOCC2)n1	-2.59%	29.5%
CN1CCCCC1c1ncc2c(n1)CCN(Cc1ccccc1Cl)C2 (stereo unspecified)	3.02%	-22.5%
CCOc1ccccc1-c1noc(CN(C)Cc2cnn(C)c2)n1	2.13%	-14%
O=C(CNC(=O)N1CCc2c([nH]c3ccc(Cl)cc23)C1)N1CCOCC1	3.4%	-37.6%
Cc1nc2ccccc2nc1CN(C)CC1CCCN1c1cccnn1 (stereo unspecified)	1.76%	22.3%
CCOc1ncccc1NC(=O)NCC(O)c1ccccc1OC (stereo unspecified)	-0.742%	-2.67%
COc1cccc(CN(C)C(=O)CCC(=O)c2ccc(Cl)cc2)c1OC	-1.19%	-1.09%
CN1CCN(c2ncc3c(=O)n(-c4cccc(F)c4)c(=O)[nH]c3n2)CC1	11.2%	-20.7%
COC(=O)c1cc(C(=O)N2CCOCC2(C)C)n(-c2ccccc2)n1	-4.48%	13.3%
CS(=O)(=O)NCc1cnc2n1CCN(Cc1ccsc1)CC2	-2.39%	-23.6%
CCNC(=O)[C@@H]1C[C@H](NC(=O)c2ccccc2C#N)CN1CCCSC	-0.866%	0.196%
O=C(NCc1ccco1)[C@H]1C[C@@H]2CCN(c3ccncn3)C[C@@H]2O1	-4.16%	-6.97%
Cc1ccc2c(c1)OCCCC2NCc1nnc2n1CCCCC2 (stereo unspecified)	-4.58%	3.72%
CC(NC(=O)CSCC(=O)Nc1ccccc1)c1ccccc1 (stereo unspecified)	3.01%	16.8%
COc1ccc(CN(C)Cc2nc3c(cnn3C)c(=O)[nH]2)cc1OC	-3.27%	-8.89%
O=C(NC[C@]12COC[C@H]1CN(Cc1nccs1)C2)N1CCCC1	1.45%	-23.5%
CCc1nccn1C1CCCN(C(=O)c2ccc3nncn3c2)C1 (stereo unspecified)	-8.68%	7.36%
Cc1[nH]c(=O)[nH]c(=O)c1CN1CCCC(CCc2c(F)cccc2F)C1 (stereo unspecified)	0.725%	0.432%
O=C(Cn1cccnc1=O)NC(Cc1cccs1)c1ccccn1 (stereo unspecified)	-0.372%	-0.987%
O=C(Cc1c[nH]c2ccccc12)N1CCN(C(=O)c2ccoc2)CC1	7.22%	-16.5%
CCCc1cc(C(=O)N2CCCC2c2cccnc2)[nH]n1 (stereo unspecified)	3.74%	11.1%
Cc1nc(CN2CCCC2c2ccsc2)nc2ccccc12 (stereo unspecified)	-2.75%	-26.3%
CC(C)N1CCN(C(=O)Nc2cnn(CC(N)=O)c2)CC1	-5.08%	-11.9%
Cn1ccc(C(=O)NCc2cccc(NC(=O)C3CCC3)c2)cc1=O	-0.879%	-48%

SMILES	Percent Effect [1]	Percent Effect [2]
CCS(=O)(=O)N1CCO[C@H]2[C@H](OCCCn3cccn3)CC[C@@H]21	0.786%	-17.2%
Cc1cc(C)cc(OCC(=O)NC2CCN(S(C)(=O)=O)CC2)c1	0.903%	-16.4%
CC(C)c1nnc2n1CCN(C(=O)CN1CCc3sccc3C1)C2	-0.1%	-16.2%
Cc1nc(CNCC2CCCN2c2cccnn2)no1 (stereo unspecified)	-2.08%	-15.8%
Cn1cnc(S(=O)(=O)NCCCN2CCOCC2)c1Cl	3.04%	18.7%
CC(C)C(C)NC(=O)Nc1ccc(CS(C)(=O)=O)cc1 (stereo unspecified)	3.12%	-11.6%
Cc1cnn(CC2CN(Cc3nnc(-c4occc4C)o3)CCO2)c1 (stereo unspecified)	2.04%	12.3%
CCCc1cc(C(=O)N(C)Cc2cnc3ccccc3n2)n(C)n1	8.2%	-6.99%
Cc1ccc(CN2CCC[C@]3(C(=O)O)CN(c4ncccn4)C[C@@H]3C2)o1	7.77%	-25.5%
O=C(c1cc(Cl)c2c(c1)OCCO2)N1CCCC(n2cncn2)C1 (stereo unspecified)	-7.78%	10.4%
Cn1cc(CN2CCC3(C2)CN(Cc2ccsc2)C3)cn1	1.9%	-10.4%
COc1ccc(CN2CCCCC2CNC(=O)OC(C)(C)C)cc1F (stereo unspecified)	-1.76%	6.58%
CC(C)CCCNC(=O)Nc1ccc(F)c(C(N)=O)c1	-3.06%	-45.5%
Cc1ccc(CN2CCCC3(CCN(S(C)(=O)=O)C3)C2)o1 (stereo unspecified)	5.01%	3.27%
Cc1nc(CN2CCC(C(=O)O)(n3ccc(-c4ccco4)n3)CC2)co1	-1.98%	-9.21%
Cc1nc(C2CCCN(C(=O)C(C)(C)n3cc(Cl)cn3)C2)no1 (stereo unspecified)	-5.75%	-14.3%
O=C(NC[C@H]1OC[C@@H]2CCN(Cc3ccco3)C[C@@H]21)c1ccsc1	-1.14%	4.74%
COc1ccc(C(C)NC(=O)NCCCn2cncn2)cc1F (stereo unspecified)	7.3%	-14.5%
CNS(=O)(=O)c1ccc(C(=O)N2CCCC2c2cnn(C)c2)o1 (stereo unspecified)	-2.58%	-29.3%
O=C(c1ccc2c(c1)COC2)N1CCC(Nc2cccnn2)CC1	-1.3%	-8.52%
CN1CCCC2(CCN(C(=O)CCn3cncn3)C2)C1=O (stereo unspecified)	-4.51%	27.3%
CN(C)C(=O)CN1C[C@@H]2CC[C@H](C1)N(C(=O)CCn1cncn1)C2	1.04%	-6.26%
Cc1cc(NC(=O)N(CC2CCOC2)C2CC2)no1 (stereo unspecified)	-10.9%	-2.82%
Cc1ccc(S(=O)(=O)Nc2ccc(-n3cccc3C(=O)O)c(C)c2)s1	4.34%	18.8%
Cc1ncsc1C(=O)NCCSCCCO	-4.34%	-35.1%
CCC(CNC(=O)c1ccc(=O)[nH]n1)N1CCc2ccccc2C1 (stereo unspecified)	2.11%	-11.6%

SMILES	Percent Effect [1]	Percent Effect [2]
CCn1nc(CC(C)C)cc1C(=O)NCCCOC	-0.668%	11.5%
O=C(c1cnoc1)N1CCC[C@]2(C[C@H](Oc3ncccc3F)CO2)C1	-2.03%	-8.52%
CC(C)(C)n1cc(C(=O)N2CCN(Cc3ccsc3)CC2)cn1	-3.48%	30.7%
CCn1cnnc1CNC(=O)c1cc(Cl)ccc1OC	0.48%	-24.3%
c1ccc(Cn2cc(CNC3CCc4ncnn4C3)cn2)cc1 (stereo unspecified)	-2.87%	-22.8%
Cc1cnn(CC2CCCN2Cc2coc(-c3ccccc3)n2)c1 (stereo unspecified)	-5.72%	-30.1%
CC(c1cccc(S(N)(=O)=O)c1)N(C)CCOc1ccccc1 (stereo unspecified)	0.185%	-29.3%
O=C(Nc1nc2c(s1)CCC2)c1cccnc1N1CCOCC1	-4.4%	-10.3%
O=C(Cc1csc(-c2nnc[nH]2)n1)N1CCCC1Cn1cccn1 (stereo unspecified)	-4.54%	5.43%
CCS(=O)(=O)N1CCC(c2nnc(Cn3cccn3)n2C2CC2)CC1	-3.09%	-6.14%
COc1ccc(OC)c(C(O)CN2CC(n3cccn3)C2)c1 (stereo unspecified)	-0.9%	21.2%
Cc1ccc(-c2nc(CCNC(=O)NC3CCN(C)CC3)co2)cc1	-3.19%	3.52%
CC(=O)c1ccc(C(=O)NCCCOC(C)c2ccccc2)s1 (stereo unspecified)	-4.7%	-71.8%
CC(=O)Nc1nc(C2CCN(CC(N)=O)CC2)cs1	-7.79%	-8.65%
CC(C)c1noc(C(C)N2CCN(CCN3CCCC3=O)CC2)n1 (stereo unspecified)	1.45%	17.6%
CCOC(CC)C(=O)NCc1ccnc(Oc2ccc(F)cc2)c1 (stereo unspecified)	0.301%	5.28%
CN(C)C(=O)N1CCN(Cc2ccccc2)[C@@H]2CS(=O)(=O)C[C@@H]21	0.569%	-3.78%
COCCN1CCC2(CCN(Cc3nccs3)CC2)C1=O	3.12%	-8.73%
Cc1cc(C)n(CC(=O)NC(Cc2ccsc2)c2ccccn2)c(=O)n1 (stereo unspecified)	-2.19%	-15.3%
O=C(c1ccoc1)N1CC[C@@H]2[C@H]1CCC(=O)N2c1ccccc1	1.49%	1.4%
O=C([C@@H]1CC[C@@H]2[C@@H](CCN2Cc2cccc(F)c2)O1)N1CCCCO1	0.291%	-15%
Cc1cccc(C2(NC(=O)CCN3C(=O)CCC3=O)CCCC2)c1	-6.14%	10.2%
Cc1cc(C2CCCN(CCc3ccccn3)C2)n[nH]1 (stereo unspecified)	-5.34%	-1.21%
Cc1nn(C(C)C)c(C)c1NC(=O)c1ccccc1	1.73%	-4.81%
Cc1ccc(CN(CCCn2ccnc2)Cc2c[nH]cn2)s1	-4.18%	-13.7%
COc1ccc(C(=O)N2CCCC(C)C2)cc1F (stereo unspecified)	0.26%	13.7%

SMILES	Percent Effect [1]	Percent Effect [2]
CS(=O)(=O)N1CCc2nc(NC(=O)Nc3c(F)cccc3F)sc2C1	-4.11%	4.52%
O=C(c1cc2cc(F)ccc2[nH]1)N1CCC(Nc2cccnn2)CC1	-0.116%	-83.2%
CCc1nnc2n1CCN(C(=O)c1ccc3[nH]cnc3c1)C2	-2.2%	-13.3%
Fc1ccc(CCN2CCC(c3nnc(-c4cccnc4)o3)CC2)cc1	4.51%	-76.7%
Cc1cc(=O)n(CC(=O)Nc2ccc(C(N)=O)cc2)nc1C	-0.0781%	-33%
CNC(=O)c1cc2c(nc1NCC1CC1)CCN(c1ccncn1)CC2	-4.09%	-30.7%
Cn1c(CN2CCCC2)nnc1C1CCCN(C(=O)C2CCOCC2)C1 (stereo unspecified)	2.71%	-6.15%
O=C(NCCN1CCCCC1)c1ccoc1	2.52%	-21.3%
CN(C)CC1(O)CCN(S(=O)(=O)c2ccc(F)cc2)C1 (stereo unspecified)	-0.491%	12.7%
CC1CN(CC(=O)NC(=O)NCc2ccccc2)CCO1 (stereo unspecified)	-6.29%	-0.513%
Cc1ncsc1C(=O)NCCOc1ncc(Cl)cc1Cl	3.06%	-33.3%
CC(C(=O)N1CCCN(c2ncccc2C#N)CC1)n1cccn1 (stereo unspecified)	-4.27%	31.7%
CC(c1nc(C(C)(C)C)no1)N1CCN(CC(=O)N2CCOCC2)CC1 (stereo unspecified)	-1.23%	7.56%
Cc1cc(C)cc(OCCC(=O)N2CCCC(n3cncn3)C2)c1 (stereo unspecified)	-4.66%	5.55%
CCN(CC)Cc1cn2c(n1)CN(C(=O)c1cnccn1)CC2	0.29%	5.28%
Cc1ccc2c(n1)N(C)CCN(C(=O)NC1CC1)C2	7.86%	-7.89%
CN1CCN(C(=O)c2cccc(OCc3cscn3)c2)CC1	0.522%	-26.5%
Cc1cnc(C(=O)N2CCCCC2c2[nH]ncc2S(C)(=O)=O)cn1 (stereo unspecified)	2.63%	-5.44%
Cc1cc(NC(=O)CN2CCn3c(nnc3C(C)C)C2)no1	-3.23%	-39.9%
Cc1cc(NC(=O)CN(C)C2CCCN(c3cccnn3)C2)n(C)n1 (stereo unspecified)	5.7%	30.1%
COc1ccccc1-c1noc(CN2CCCC2Cn2cccn2)n1 (stereo unspecified)	-7.54%	21.6%
N#CCCN(C(=O)CN1CCCC1c1ccsc1)c1ccccc1F (stereo unspecified)	-3.67%	4.76%
Cc1ccc(C(=O)Nc2cn[nH]c2)cn1	1.01%	15.1%
Cn1cccc1-c1cc(C(=O)N2CC(c3cccnc3)C2)[nH]n1	-0.915%	-50.6%
Cn1ccnc1-c1cccc(NC(=O)NCCN2CCOCC2)c1	4.54%	-60.9%
